Only some compounds are listed: those with a hit (about 7.6% of all), similar ones and a draw of the others.
KCNH2 3.1 block = KCNH2 3.1 (human) potassium channel inhibition; U2OS KCNH2 3.1, thallium flux FluxOr; stronger effect = lower value; activity change, % (tested at about 1.8 µM); 0.95% of 340,000 active; AID 720553;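 active means maximum activity change below -70%; inconclusive means maximum activity change from -70% to -50%; inactive means maximum activity change above -50%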;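 further: thallium influx rate constant from kinetic fluorescence after stimulation buffer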
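We transduce U2OS cells with the mutant 3.1 virus, culture them overnight, load FluxOr with Red40 quencher for 45 min, then add stimulation buffer and read kinetically for 2 min to derive a normalized rate constant.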
KCNH2 WT inh = inhibitors of human wildtype KCNH2 potassium channel; U2OS, BacMam KCNH2, thallium flux FluxOr; stronger effect = lower value; AID 720551; Q12809; activity change, % at 1.84 µM; 0.37% of 340,000 active;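 active means maximum activity change below -70%; inconclusive means maximum activity change between -70% and -50%; inactive means maximum activity change above -50%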
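U2OS cells were transduced with wild-type KCNH2 virus (2.03 x 10^8 / mL) for 4 h at room temperature, then cultured overnight at 37 C. Thallium flux was read with FluxOr dye. Rate constants were normalized to DMSO controls.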
SW480 rereplic = inducers of DNA re-replication in SW480 colon cancer cells | SW480 DNA re-replication, Hoechst DNA content imaging, 48 h | Potency, µM (top dose mostly 46.1 µM), actives largely listed as activators | 1.8% of 340,000 active | AID 624297; further: nearly all actives have a fitted effect of over 55% in size
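DNA re-replication was detected as more nuclei of elevated Hoechst intensity after 48 hr exposure to compound (23 nL pinned per well of 250 cells).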
MCF10A rerep = induces DNA re-replication in MCF 10a normal breast cells; MCF 10A DNA re-replication, Hoechst nuclear intensity, 48 h; Potency, µM (top dose mostly 46.1 µM), usual class: activators; 2.9% of 350,000 active; AID 624296; further: nearly all actives have a fitted effect of over 50% in size
KB-3-1 tox = kills parental KB-3-1 adenocarcinoma cells | 1.4% of 400,000 active | AID 1347075 | KB-3-1 viability, CellTiter-Glo ATP luminescence, 72 h | Potency, µM (doses to about 46.1 µM), most hits filed as cytotoxic; further: nearly all actives have a fitted effect of over 60% in size
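KB-3-1 parental drug-naive adenocarcinoma cells in DMEM/10% FBS, incubated 72 h at 37 C with pin-transferred compounds across a concentration series. Viability by CellTiter-Glo luminescence; concentration-response curves fitted after normalization.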
KB-V1 cytotox = KB-V1 MDR subline cytotoxicity; 3.4% of 400,000 active; AID 1347076; Potency, µM (highest dose often 46.1 µM), hits mostly cytotoxic; KB-V1 MDR cells viability, CellTiter-Glo, 72 h; further: nearly all actives have a fitted effect of over 60% in size
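Compound-treated KB-V1 multidrug-resistant cells, 72 h, 37 degrees C; viability by CellTiter-Glo. Fitted qHTS curves give the values.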
Hits are given with their value; 0 = inactive; ? = inconclusive; - = no result given; [ ] = another dose, or the depositor's remark. Unless noted, the call rests on the fitted dose curve; in most records, active means well fitted curve in the direction sought with a large enough effect; inconclusive means small, poorly fitted or top-dose-only effect, or another doubt; inactive means no such curve, though single readings can be large; an effect the other way counts as inactive or inconclusive.

SMILES | KCNH2 3.1 block | KCNH2 WT inh | SW480 rereplic | MCF10A rerep | KB-3-1 tox | KB-V1 cytotox
CCOc1ccc(N/C=C/C(=O)c2ccccc2)c([N+](=O)[O-])c1 | 0 | 0 | 0 | 0 | 16.4µM | ?
CC(C)[C@H](NC(=O)N1CCn2c1nc1ccccc12)C(=O)N[C@@H](Cc1ccccc1)C(=O)O | 0 | 0 | 0 | 0 | 0 | 0
CC[n+]1c(/C=C/Nc2ccccc2)oc2ccc(OC)cc21 | 0 | 0 | ? | 18µM | 0 | 0
CCn1c(=O)cc(OCC(=O)Nc2ccc(C)cn2)c2ccccc21 | 0 | 0 | 0 | 21µM | 0 | ?
Cc1ccc(C(=O)CNc2ccc(Cl)cc2)cc1 | -79.2 | 0 | 0 | 0 | 0 | ?
CCOC(=O)C(C)(C)N(Cc1ccc(Cl)cc1)S(=O)(=O)c1ccc(Cl)c([N+](=O)[O-])c1 | - | - | ? | 13µM | - | -
COC(=O)Nc1ccc(C)cc1NC(=O)OC | 0 | 0 | 0 | 0 | 0 | 0
CC1Cc2ccccc2N1C(=O)c1ccnc(C(C)(C)C)c1 (stereo unspecified) | 0 | 0 | 0 | 0 | 0 | 0
CN1CCN(c2ccc(NC(=S)NC(=O)c3cccc4c(Br)cccc34)cc2)CC1 | -82.7 | 0 | 0 | 0 | 0 | 0
COC(=O)c1cc(=O)n(Cc2cccs2)c(=Nc2ccccc2)s1 | 0 | 0 | 0 | 10µM | 0 | ?
CS(=O)(=O)Nc1cccc(C(=O)CC2(O)C(=O)Nc3ccccc32)c1 (stereo unspecified) | 0 | 0 | 0 | 0 | 0 | 0
CCCCn1c(N)c(N(CCC(C)C)C(=O)c2ccc([N+](=O)[O-])s2)c(=O)[nH]c1=O | 0 | 0 | ? | 23µM | 0 | 0
CC(C)NC(=S)N/N=C/c1ccccc1[N+](=O)[O-] | 0 | 0 | 0 | 0 | ? | 0
CC(C)CCN1CC(O)=C(c2nc3ccccc3[nH]2)C1=N | 0 | 0 | 0 | 0 | 0 | 10.3µM
Cc1cc(Br)ccc1NC(=O)COC(=O)c1ccccc1OCC(=O)N(C)C | - | - | - | - | ? | 0
CCOCCn1c(COc2ccc(C)cc2)nc2ccccc21 | 0 | 0 | 0 | 0 | ? | 16.4µM
O=c1[nH]cc(S(=O)(=O)N2CCOCC2)c(=O)[nH]1 | 0 | 0 | 0 | 0 | 0 | 0
O=C(Nc1ccc(-c2nc3ccccc3o2)cc1)c1ccc(N2C(=O)C3C4C=CC(C4)C3C2=O)cc1 (stereo unspecified) | 0 | 0 | 0 | ? | 0 | 4.11µM
COc1cccc(N2CCN(C(=O)c3oc4ccccc4c3NC(=O)CCc3cc(OC)no3)CC2)c1 | 0 | 0 | 0 | 0 | 0 | 0
O=C(COc1ccc2c(-c3ccccc3)cc(=O)oc2c1)NCC(O)c1ccccc1 (stereo unspecified) | 0 | 0 | ? | 0 | 0 | 0
O=C(Cn1cnc([N+](=O)[O-])c1)Nc1ccccc1C(F)(F)F | 0 | -74 | 0 | 0 | 0 | ?
CC1CC(C)C(=NNC(N)=O)C(C(O)CC2CCC(=O)NC2=O)C1 (stereo unspecified) | 0 | 0 | 0 | ? | 11.6µM | ?
O=C1N(c2ccccc2)C(c2ccccc2)C12CCCCC2 (stereo unspecified) | 0 | 0 | 0 | ? | 0 | 0
Cc1csc2c1c(=O)n(O)c(=O)n2Cc1ccccc1 | - | - | - | - | 0 | 0
COc1ccccc1NC(=O)N1CCN(c2ncccn2)CC1 | 0 | 0 | 0[9.22 µM] | 0 | 0 | 0
SMILES | KCNH2 3.1 block | KCNH2 WT inh | SW480 rereplic | MCF10A rerep | KB-3-1 tox | KB-V1 cytotox
CC(C)C(NC(=O)c1ccccc1)C(=O)OCC(=O)N1CCCC1 (stereo unspecified) | 0 | 0 | 0 | 0 | 0 | 0
CC(=O)c1cccc(NC(=O)CN(C)S(=O)(=O)c2cccc3nsnc23)c1 | 0 | 0 | 0 | 0 | 0 | 0
CN1CCCC(CN2c3ccccc3Sc3ccccc32)C1 (stereo unspecified) | 0 | 0 | ? | 0 | 0 | ?
Cc1cc(NC(=O)c2c(-c3ccccc3Cl)noc2C)no1 | 0 | 0 | 0 | 0 | 0 | 13µM
CN1CCN(C(=O)CCN2C(=O)/C(=C/c3ccc(F)cc3)SC2=S)CC1 | 0 | 0 | 0 | ? | 20.6µM | 0
O=C(N/N=C/c1cccc2cccnc12)c1ccccc1O | 0 | 0 | ? | ? | ? | ?
COc1cc(C(=O)NCc2nc(C)cs2)ccc1OC1CCN(C(C)=O)CC1 | -76.4 | 0 | 0 | 0 | 0 | 0
COc1cc(C(=O)N/N=C/c2sccc2C)cc(OC)c1OC | 0 | 0 | 1.2µM | ? | 0.65µM | ?
Cc1cc(NC(=O)/C=C/c2ccc(F)cc2)n(-c2nc3ccccc3[nH]2)n1 | 0 | 0 | 0 | ? | 0 | 0
Cc1ccc(/C=C/S(=O)(=O)NCC(=O)OCC(=O)Nc2ccc(C(=O)N(C)C)cc2)cc1 | 0 | 0 | 0 | 0 | 0 | 0
CCOc1ccc(C)cc1S(=O)(=O)n1cnc2ccccc21 | 0 | 0 | ? | 23.1µM | 13µM | ?
O=C1C2C3C=CC(CNS(=O)(=O)c4ccccc4)(O3)C2C(=O)N1c1ccc(Cl)cc1 (stereo unspecified) | 0 | 0 | 12µM | ? | 0 | ?
O=c1c(-c2nc3ccccc3s2)cccn1Cc1ccc(Cl)c(Cl)c1 | 0 | 0 | 1.2µM | ? | 0 | 0
Cc1nnc(NC(=O)CSc2nc3c(c(=O)n(C)c(=O)n3C)n2C(C)C)s1 | 0 | 0 | 0 | 0 | 0 | 0
COc1cccc(C2C(C(=O)c3cc4ccccc4o3)=C(O)C(=O)N2c2cc(C)on2)c1 (stereo unspecified) | 0 | 0 | 0 | 18.4µM | 0 | 0
CCNc1nc(C#N)nc(N2CCOCC2)n1 | - | - | - | - | 0 | 0
CCN(C(=O)COC(=O)c1ccccc1OCc1ccc(Cl)cc1)C1CCS(=O)(=O)C1 (stereo unspecified) | 0 | 0 | 0 | 0 | - | -
CCCn1c(=N)c(C(=O)NCc2cccnc2)cc2c(=O)n3ccccc3nc21 | - | - | - | - | 0 | 0
COc1ccc(C#Cc2ccc3c(=O)c4ccccc4n(C)c3c2)cc1 | 0 | 0 | ? | ? | 0 | 0
CCn1c(SCc2nc3ccccc3[nH]2)nnc1-c1ccncc1 | 0 | 0 | 0 | 0 | 0 | 0
CCCN1CCC(N2CCN(c3ccc([N+](=O)[O-])cc3)CC2)CC1 | -79 | 0 | 0 | 0 | 0 | 0
Cc1cc(C)n(-c2ccc(Cl)c(Cl)c2)n1 | - | 0 | 0 | 0 | 0 | 0
NC(N)=NCCCS(=O)(=O)Nc1ccc(Nc2c3ccccc3nc3cc([N+](=O)[O-])ccc23)cc1 | - | 0 | 0 | 0 | 15µM | ?
CC(=NNC(=O)COc1cccc(C)c1)c1cccnc1 | 0 | 0 | 0 | 0 | 0 | 16µM
Cc1ccc(OCC(=O)c2c(N)n(C)c(=O)n(C)c2=O)c([N+](=O)[O-])n1 | 0 | 0 | ? | 0 | 0 | 0
CCN1CCN(c2oc(-c3ccc(COc4ccc(OC)cc4)o3)nc2C#N)CC1 | - | - | - | - | 0 | 0
